Records with an inconclusive call do not appear. Entries that show only a call come without a potency. Activity calls are given as the source filed them. Calls come from the whole dose curve; as a rule, active = well fitted inhibition curve with a large enough effect; inconclusive = small, poorly fitted or top-dose-only effect; inactive = flat fitted curve, though single readings scatter.

For 34 compounds, Potency results are on record in PubChem BioAssay (NCATS).
Potency is the fitted concentration of half-maximal effect.

Chain of Ubiquitin carboxyl-terminal hydrolase 1 (Homo sapiens) (O94782 whole entry, looked up): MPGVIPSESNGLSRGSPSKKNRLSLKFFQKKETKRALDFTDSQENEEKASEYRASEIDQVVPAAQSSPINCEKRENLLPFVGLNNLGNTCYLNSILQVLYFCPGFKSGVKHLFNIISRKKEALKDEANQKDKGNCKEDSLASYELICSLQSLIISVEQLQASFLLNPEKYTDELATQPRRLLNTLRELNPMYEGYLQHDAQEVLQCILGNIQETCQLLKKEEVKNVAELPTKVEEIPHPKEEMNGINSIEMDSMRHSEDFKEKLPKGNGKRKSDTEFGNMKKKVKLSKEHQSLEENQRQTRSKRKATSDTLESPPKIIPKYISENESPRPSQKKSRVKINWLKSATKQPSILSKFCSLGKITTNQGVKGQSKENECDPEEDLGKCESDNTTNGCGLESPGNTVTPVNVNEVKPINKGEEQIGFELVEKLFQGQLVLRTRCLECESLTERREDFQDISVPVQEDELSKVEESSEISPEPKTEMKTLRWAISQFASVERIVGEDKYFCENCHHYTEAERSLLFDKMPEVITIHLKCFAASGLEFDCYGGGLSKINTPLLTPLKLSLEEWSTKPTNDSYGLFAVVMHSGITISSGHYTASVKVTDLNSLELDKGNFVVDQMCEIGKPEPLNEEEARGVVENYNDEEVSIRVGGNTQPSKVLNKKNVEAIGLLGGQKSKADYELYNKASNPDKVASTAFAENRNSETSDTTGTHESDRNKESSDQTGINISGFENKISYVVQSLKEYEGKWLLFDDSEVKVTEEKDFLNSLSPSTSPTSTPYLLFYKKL

This assay has as its target Ubiquitin carboxyl-terminal hydrolase 1 (Homo sapiens) (UniProt O94782). As to the kind of experiment: Inhibitors of USP1/UAF1: Pilot qHTS (AID 504865). Note: nearly all actives have a fitted effect of over 35% in size. The conditions noted are these: purified USP1/UAF1, Ub-rhodamine cleavage fluorescence; series mostly up to 114 µM. An outline of the steps:
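Kinetic fluorescence assay: 1nM USP1/UAF1, 15 min compound preincubation, then 150nM Ub-Rho; 480/540 nm.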
Background: In qHTS, concentration-response curves come from the screen itself.
`Cc1ccc(C(C)(C)c2ccc(C)cc2)cc1`: the Potency result is “inactive”.

`CC/C=C\C/C=C\C/C=C\C/C=C\C/C=C\C/C=C\CCC(=O)O`: the Potency was 50.1 µM (active).

As to `CC[C@H]1OC(=O)[C@H](C)[C@@H](O[C@H]2C[C@@](C)(OC)[C@@H](O)[C@H](C)O2)C(C)[C@@H](O[C@@H]2O[C@H](C)C[C@H](N(C)C)[C@@H]2O)[C@](C)(OC)C[C@@H](C)C(=O)[C@H](C)[C@@H](O)[C@]1(C)O` (some centres undefined), the Potency result is “inactive”.

Consider `NC(=S)NS(=O)(=O)c1ccc(N)cc1`, for which the Potency entry is “inactive”.

For `Nc1ncnc2c1ncn2CCOCP(=O)(O)O`, the Potency entry is “inactive”.

Take `Cc1cccc(Nc2ncccc2C(=O)O)c1C`: the Potency entry is “inactive”.

Take `C[N+]1(C)[C@@H]2CC(OC(=O)C(O)(c3cccs3)c3cccs3)C[C@H]1[C@@H]1O[C@@H]12` (some centres undefined): the Potency result is “inactive”.

As for `Cc1ncc(C[n+]2csc(CCOP(=O)(O)O)c2C)c(N)n1`, the Potency entry is “inactive”.

As for `CC/C(=C(/CC)c1ccc(OP(=O)(O)O)cc1)c1ccc(OP(=O)(O)O)cc1`, the Potency entry was “inactive”.

`c1ccc(-n2cnnn2)cc1`: the Potency result was “inactive”.

For the compound `CS(=O)(=O)c1ccc([C@@H](O)[C@@H](COC(=O)CN)NC(=O)C(Cl)Cl)cc1`, the Potency result was “inactive”.

In the case of `COc1cc(NCCCC(C)N)c2ncccc2c1` (centres undefined), the Potency was 11.2 µM (active).

Turning to `O=C(OC1C[C@@H]2CC3C[C@H](C1)N2CC3=O)c1c[nH]c2ccccc12` (some centres undefined), the Potency entry is “inactive”.

Take `O=C1N=C2SCCN2C(=O)C1Cc1ccc(Cl)cc1` (centres undefined): the Potency result was “inactive”.

For `CCC(O)c1ccccc1` (centres undefined), the Potency result was “inactive”.

For `CC(C)CCC[C@@H](C)[C@H]1CC[C@H]2[C@@H]3CC[C@@H]4C[C@H](O)CC[C@]4(C)[C@H]3CC[C@]12C`, the Potency entry is “inactive”.

Take `CC(C)[C@H](N)C(=O)OCC(CO)OCn1cnc2c(=O)[nH]c(N)nc21` (some centres undefined): the Potency entry is “inactive”.

With `CC1CC(O)CC(C)(C)C1` (centres undefined), the Potency entry was “inactive”.

For `CC1CCC(NC(=O)N(CCCl)N=O)CC1` (centres undefined), the Potency result is “inactive”.

Regarding `O=C(O)[C@H]1C(=CCO)O[C@H]2CC(=O)N12`, the Potency result was “inactive”.

As for `CN1C(=O)OC(C)(C)C1=O`, the Potency result is “inactive”.

As to `COc1ccc(/C=C/C(=O)O)cc1`, the Potency entry is “inactive”.

`CNC(=O)[C@H](Cc1c[nH]c2ccccc12)NC(=O)[C@@H](CC(=O)NO)CC(C)C`: the Potency result was “inactive”.

As for `Cc1cc(-c2ccc(N=Nc3c(S(=O)(=O)O)cc4cc(S(=O)(=O)O)cc(N)c4c3O)c(C)c2)ccc1N=Nc1c(S(=O)(=O)O)cc2cc(S(=O)(=O)O)cc(N)c2c1O`, the Potency is 8.91 µM (active).

Turning to `c1ccc2c(c1)OCC(CN1CCCCC1)O2` (centres undefined), the Potency entry is “inactive”.

`Oc1ccc(/C=C/c2cc(O)cc(O)c2)cc1`: the Potency result is “inactive”.

`O=C(O)c1ccc(OCCn2ccnc2)cc1`: the Potency entry was “inactive”.

Take `CCN(CC)CCOc1ccc2nc(N(C)C)sc2c1`: the Potency entry was “inactive”.

Consider `C=CC(=O)O`, for which the Potency entry was “inactive”.

For `O=C(CCCN1CCN2CCCC2C1)c1ccc(F)cc1` (centres undefined), the Potency result was “inactive”.

For the compound `C[Se]CC[C@H](N)C(=O)O`, the Potency result was “inactive”.

Turning to `CS(=O)(=O)OCC(O)C(O)COS(C)(=O)=O` (centres undefined), the Potency result is “inactive”.

Turning to `C[C@H](O)CN(C)C`, the Potency result is “inactive”.

On to `C(=C\c1ccncc1)/c1ccccc1`, for which the Potency entry is “inactive”.
